PubChem BioAssay (NCATS)
Where “and” joins values, the source holds several entries; their conditions need not be identical. Equal values may be shown once. Results filed as inconclusive are left out. A call without a number means that no potency is given here. Where a structure was tested more than once in an assay, its records may differ in their call. Calls of active or inactive are those of the source. Unless noted, calls follow the shape of the full dose curve.

Columns and labels:
[1] = qHTS for Inhibitors of the Functional Ribonucleoprotein Complex (vRNP) of Lassa (LASV) Arenavirus: LASV Primary Screen - GLuc reporter signal (AID 1347082; calls by dose curve; tested in HEK293 reporter line; also: nearly all actives have a fitted effect of over 60% in size)
[2] = NS1 protein of Zika virus - qHTS assay to identify small molecule inhibitors in human HEK 293 cells (AID 1347053; active = well fitted inhibition curve with a large enough effect; also: nearly all actives have a fitted effect of over 55% in size)
Summary of the method: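 Following 20 h seeding, HEK 293 cells took compound, then 1 h later ZIKV MR766 (MOI = 0.5). Incubation ran 24 h at 37 C before TR-FRET detection of NS1; a drop in signal indicates inhibition.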

[3] = qHTS for Inhibitors of the Functional Ribonucleoprotein Complex (vRNP) of Lassa (LASV) Arenavirus: Viability assay - alamar blue signal for LASV Primary Screen (AID 1347083; calls by dose curve; tested in HEK293 reporter line; also: nearly all actives have a fitted effect of over 80% in size)
[4] = qHTS for Inhibitors of the Functional Ribonucleoprotein Complex (vRNP) of Lymphocytic Choriomeningitis Arenaviruses (LCMV): Viability assay - alamar blue signal for LCMV Primary Screen (AID 1347085; calls by dose curve; tested in HEK293 reporter line; also: nearly all actives have a fitted effect of over 80% in size)
[5] = molecular target: Nucleoprotein (Lymphocytic choriomeningitis virus (strain Armstrong)) (UniProt P09992); assay: qHTS for Inhibitors of the Functional Ribonucleoprotein Complex (vRNP) of Lymphocytic Choriomeningitis Arenaviruses (LCMV): LCMV Primary Screen - GLuc reporter signal (AID 1347086); also: nearly all actives have a fitted effect of over 70% in size
Sequence of Nucleoprotein (Lymphocytic choriomeningitis virus (strain Armstrong)) (P09992 whole entry, looked up): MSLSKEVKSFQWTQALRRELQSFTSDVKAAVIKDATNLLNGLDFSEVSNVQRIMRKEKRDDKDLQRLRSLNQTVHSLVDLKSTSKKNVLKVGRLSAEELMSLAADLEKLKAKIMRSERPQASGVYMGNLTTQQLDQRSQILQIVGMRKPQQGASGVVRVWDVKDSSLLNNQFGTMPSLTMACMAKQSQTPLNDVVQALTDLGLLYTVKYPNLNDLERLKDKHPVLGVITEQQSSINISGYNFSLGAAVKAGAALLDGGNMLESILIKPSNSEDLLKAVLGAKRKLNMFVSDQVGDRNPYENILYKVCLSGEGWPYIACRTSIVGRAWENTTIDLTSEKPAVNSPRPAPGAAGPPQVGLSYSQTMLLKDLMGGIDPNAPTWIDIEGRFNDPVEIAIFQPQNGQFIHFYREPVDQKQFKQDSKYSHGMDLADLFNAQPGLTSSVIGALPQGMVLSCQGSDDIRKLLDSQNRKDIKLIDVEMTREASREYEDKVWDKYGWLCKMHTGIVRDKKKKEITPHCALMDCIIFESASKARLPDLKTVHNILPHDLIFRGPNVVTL
Potency is read from the fitted curve at half-maximal effect.

Structure (SMILES): CC(C)=CCNc1ncnc2c1ncn2[C@@H]1O[C@H](CO)[C@@H](O)[C@H]1O
- Potency [1]: inactive

Structure (SMILES): C[C@@H]1C[C@@H]([C@H](O)CC2CC(=O)NC(=O)C2)C(=O)[C@@H](C)C1
- Potency [2]: inactive and 93.5 nM (active)
- Potency [1]: 0.968 µM (active)
- Potency [3]: 158 nM (active) and 432 nM (active)
- Potency [4]: 1.09 µM (active)
- Potency [5]: 1.37 µM (active)

Structure (SMILES): CC(C)NCC(O)c1ccc(N)c(C#N)c1 (configuration not stated)
- Potency [2]: inactive
- Potency [1]: inactive
- Potency [3]: inactive
- Potency [4]: inactive
- Potency [5]: inactive

Structure (SMILES): Nc1ccc(Cl)cc1C(=O)c1ccccc1F
- Potency [2]: inactive
- Potency [1]: inactive
- Potency [3]: inactive
- Potency [4]: inactive
- Potency [5]: inactive

Structure (SMILES): CC(Cc1ccccc1)NCCCCl (configuration not stated)
- Potency [2]: inactive
- Potency [1]: inactive
- Potency [3]: inactive
- Potency [4]: inactive
- Potency [5]: inactive

Structure (SMILES): CC(C)=C[C@@H]1[C@@H](C(=O)OCc2coc(Cc3ccccc3)c2)C1(C)C
- Potency [2]: inactive
- Potency [1]: inactive
- Potency [3]: inactive
- Potency [4]: inactive
- Potency [5]: inactive

Structure (SMILES): NCc1cccnc1
- Potency [2]: inactive
- Potency [1]: inactive
- Potency [3]: inactive
- Potency [4]: inactive
- Potency [5]: inactive

Structure (SMILES): C#C[C@]1(O)C=C[C@H]2[C@@H]3CCC4=CC(=O)CC[C@@H]4[C@H]3CC[C@@]21CC
- Potency [2]: inactive
- Potency [1]: inactive
- Potency [3]: inactive
- Potency [4]: inactive
- Potency [5]: inactive

Structure (SMILES): O=C(N[C@H]1N=C(c2ccccc2F)c2cccc3c2N(CC3)C1=O)c1cc2ccccc2[nH]1
- Potency [2]: inactive
- Potency [1]: inactive
- Potency [3]: inactive
- Potency [4]: inactive
- Potency [5]: inactive

Structure (SMILES): CCN(CC)CCOc1ccc2c(c1)C(=O)c1cc(OCCN(CC)CC)ccc1-2
- Potency [1]: inactive

Structure (SMILES): CC(CC(C(N)=O)(c1ccccc1)c1ccccc1)N(C)C (configuration not stated)
- Potency [2]: inactive
- Potency [1]: inactive
- Potency [3]: inactive
- Potency [4]: inactive
- Potency [5]: inactive

Structure (SMILES): Clc1ccc(CO/N=C(\Cn2ccnc2)c2ccc(Cl)cc2Cl)c(Cl)c1
- Potency [2]: inactive
- Potency [1]: inactive
- Potency [3]: inactive
- Potency [4]: inactive
- Potency [5]: inactive

Structure (SMILES): CC(=O)Oc1ccc(C2(c3ccc(OC(C)=O)cc3)Oc3ccccc3NC2=O)cc1
- Potency [1]: inactive

Structure (SMILES): CCOc1ccc(Cc2nccc3cc(OCC)c(OCC)cc23)cc1OCC
- Potency [1]: inactive
- Potency [3]: inactive
- Potency [4]: inactive

Structure (SMILES): COC(=O)[C@H]1[C@H]2C[C@@H]3c4[nH]c5cc(OC)ccc5c4CCN3C[C@H]2C[C@@H](OC(=O)/C=C/c2ccc(O)c(OC)c2)[C@@H]1OC
- Potency [1]: inactive

Structure (SMILES): Cc1nc2n(c(=O)c1CCN1CCC(C(=O)c3ccc(F)cc3)CC1)CCS2
- Potency [1]: inactive
- Potency [3]: inactive
- Potency [4]: inactive

Structure (SMILES): COc1ccc(/C=C/C(=O)c2ccc(OC)cc2OC)cc1
- Potency [1]: inactive
- Potency [3]: inactive
- Potency [4]: inactive

Structure (SMILES): CC(=C(CCOC(=O)C(C)C)SSC(CCOC(=O)C(C)C)=C(C)N(C=O)Cc1cnc(C)nc1N)N(C=O)Cc1cnc(C)nc1N
- Potency [1]: inactive
- Potency [3]: inactive

Structure (SMILES): COc1cccc2c1C(=O)c1c(O)c3c(c(O)c1C2=O)C[C@@](O)(C(=O)CO)C[C@@H]3O[C@H]1C[C@H](N)[C@H](O[C@@H]2CCCCO2)[C@H](C)O1
- Potency [1]: inactive

Structure (SMILES): CCCCOc1cc(C(=O)NCCN(CC)CC)c2ccccc2n1
- Potency [1]: inactive
- Potency [3]: inactive

Structure (SMILES): Cc1c(C(=O)NN2CCCCC2)nn(-c2ccc(Cl)cc2Cl)c1-c1ccc(Cl)cc1
- Potency [1]: inactive
- Potency [3]: inactive
- Potency [4]: inactive

Structure (SMILES): Cc1ccc2c(Br)cc(Br)c(O)c2n1
- Potency [1]: inactive

Structure (SMILES): CCCCC(CC)COC(=O)C(C#N)=C(c1ccccc1)c1ccccc1 (configuration not stated)
- Potency [1]: inactive

Structure (SMILES): COc1ccc([C@@H]2Sc3ccccc3NC(=O)[C@@H]2O)cc1
- Potency [1]: inactive

Structure (SMILES): COC(=O)Nc1nc2ccc(Sc3ccccc3)cc2[nH]1
- Potency [1]: inactive
- Potency [3]: 5.44 µM (active)
- Potency [4]: 5.44 µM (active)

Structure (SMILES): O=C(O)C(Cc1cc(I)c(O)c(I)c1)c1ccccc1 (configuration not stated)
- Potency [1]: inactive

Structure (SMILES): CSc1ccc(C(=O)c2[nH]c(=O)[nH]c2C)cc1
- Potency [1]: inactive
- Potency [3]: inactive
- Potency [4]: inactive
- Potency [5]: inactive

Structure (SMILES): Cc1cn([C@H]2C[C@H](F)[C@@H](CO)O2)c(=O)[nH]c1=O
- Potency [1]: inactive
- Potency [3]: inactive
- Potency [4]: inactive
- Potency [5]: inactive

Structure (SMILES): CCNC(=O)N1CCN(CCCC(c2ccc(F)cc2)c2ccc(F)cc2)CC1
- Potency [1]: inactive
- Potency [3]: inactive
- Potency [4]: inactive

Structure (SMILES): C#C[C@]1(O)CC[C@H]2[C@@H]3CCC4=CC(=O)CC[C@@H]4[C@H]3CC[C@@]21C
- Potency [1]: inactive
- Potency [3]: inactive
- Potency [4]: inactive
- Potency [5]: inactive

Structure (SMILES): CN1CCCCC1CCN1c2ccccc2Sc2ccc(S(C)=O)cc21 (configuration not stated)
- Potency [1]: inactive
- Potency [3]: inactive
- Potency [4]: inactive
- Potency [5]: inactive

Structure (SMILES): CC(C(O)c1ccccc1)N(C)CCOC(c1ccccc1)c1ccccc1 (configuration not stated)
- Potency [1]: inactive

Structure (SMILES): CN1CCCC(CC2c3ccccc3Sc3ccccc32)C1 (configuration not stated)
- Potency [1]: inactive

Structure (SMILES): CCN(CC)CCNc1ccc(CO)c2sc3ccccc3c(=O)c12
- Potency [1]: inactive

Structure (SMILES): Oc1c(Cl)cc(Cl)cc1Sc1cc(Cl)cc(Cl)c1O
- Potency [1]: inactive
- Potency [3]: inactive
